According to PubChem BioAssay AID1159580 (chemical genetic matrix, 2015):
Where “and” joins values, the source holds several entries; their conditions need not be identical. Equal entries are not always repeated. The whole screen tested about 5,500 compounds, of which about 2,000 (36%) were called active. Another 18% or so got no clear call; they are omitted. No stated cut-off is given here; in the data, active means normalized growth mostly below about 0.91 (no sharp cut-off); inconclusive means no clear call, values can overlap the other calls; inactive means mostly above about 0.92. This is one part of the list.

Experiment: chemical genetic growth profiling, strain panel (AID 1159580);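 further: tested at 20 µM; growth read once vehicle control cultures reached saturation at 30 °C; 1 = growth at the plate median or of vehicle wells; lower values mean less growth of the strain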
Details: S. cerevisiae deletion strains, growth OD

Measured: normalized growth

O=C(O)CNCP(=O)(O)O
inactive: locus YAL013W, strain DEP1, active compounds read low 0.998 | locus YAL021C, strain ccr4, active compounds read low 1.04 | locus YAL026C, strain drs2, active compounds read low 1.02 | locus YAL030W, strain snc1, active compounds read low 1.02 | locus YBL061C, strain skt5, active compounds read low 1.01 | locus YBR009C, strain hhf1, active compounds read low 1.01 | locus YBR021W, strain FUR4, active compounds read low 0.992 | locus YBR023C, strain chs3, active compounds read low 1.02 | locus YBR171W, strain sec66, active compounds read low 1.04 | locus YBR229C, strain ROT2, active compounds read low 1 | locus YBR231C, strain swc5, active compounds read low 1.02 | locus YBR279W, strain paf1, active compounds read low 1.02 | locus YCL011C, strain gbp2, active compounds read low 1.02 | locus YCL016C, strain dcc1, active compounds read low 1.02 | locus YCL029C, strain bik1, active compounds read low 1.01 | locus YCL061C, strain MRC1, active compounds read low 1.01 | locus YCL069W, strain vba3, active compounds read low 1.02 | locus YCR088W, strain abp1, active compounds read low 1.01 | locus YDL005C, strain med2, active compounds read low 1.03 | locus YDL035C, strain GPR1, active compounds read low 1.02 | locus YDL040C, strain nat1, active compounds read low 1.02 | locus YDL074C, strain BRE1, active compounds read low 1.04 | locus YDL101C, strain DUN1, active compounds read low 1.02 | locus YDL134C, strain PPH21, active compounds read low 1.01 | locus YDL185W, strain tfp1, active compounds read low 1.01 | locus YDL192W, strain arf1, active compounds read low 1.01 | locus YDR001C, strain nth1, active compounds read low 1.01 | locus YDR069C, strain doa4, active compounds read low 1.02 | locus YDR101C, strain arx1, active compounds read low 1 | locus YDR137W, strain rgp1, active compounds read low 1.02 | locus YDR150W, strain NUM1, active compounds read low 0.997 | locus YDR159W, strain sac3, active compounds read low 1.02 | locus YDR162C, strain NBP2, active compounds read low 1 | locus YDR195W, strain ref2 1.01 | locus YDR297W, strain sur2, active compounds read low 1.01 | locus YDR318W, strain mcm21, active compounds read low 1.02 | locus YDR334W, strain swr1, active compounds read low 1.03 | locus YDR335W, strain msn5, active compounds read low 1.02 | locus YDR388W, active compounds read low 1.01 | locus YDR392W, strain spt3, active compounds read low 1.03 | locus YDR502C, strain sam2, active compounds read low 1.01 | locus YEL003W, strain gim4, active compounds read low 1.01 | locus YEL037C, strain rad23, active compounds read low 1.01 | locus YEL061C, strain CIN8 (second series), active compounds read low 1.02 | locus YEL061C, strain CIN8, active compounds read low 0.998 | locus YER015W, strain faa2, active compounds read low 1.02 | locus YER016W, strain bim1, active compounds read low 1.01 | locus YER110C, active compounds read low 1.02 | locus YER111C, strain swi4, active compounds read low 1.01 | locus YER155C, strain BEM2 (second series), active compounds read low 1.02 | locus YER155C, strain BEM2, active compounds read low 1.01 | locus YER167W, strain BCK2, active compounds read low 0.999 | locus YFR010W, strain ubp6, active compounds read low 1.02 | locus YGL078C, strain dbp3, active compounds read low 1.01 | locus YGL086W, strain mad1, active compounds read low 1 | locus YGL167C, strain pmr1, active compounds read low 1.02 | locus YGL173C, strain kem1, active compounds read low 1.01 | locus YGL227W, strain vid30, active compounds read low 1.02 | locus YGL240W, strain doc1, active compounds read low 1.02 | locus YGL248W, strain PDE1, active compounds read low 1.02 | locus YGL253W, strain hxk2, active compounds read low 1.01 | locus YGR078C, strain PAC10, active compounds read low 1.01 | locus YGR135W, strain pre9, active compounds read low 1.02 | locus YGR229C, strain SMI1, active compounds read low 1.02 | locus YGR252W, strain gcn5, active compounds read low 1.01 | locus YHR013C, strain ard1, active compounds read low 1.06 | locus YHR027C, strain rpn1, active compounds read low 1 | locus YHR030C, strain SLT2, active compounds read low 1.01 and 0.97 | locus YHR079C, strain IRE1 (second series), active compounds read low 1.01 | locus YHR079C, strain IRE1, active compounds read low 0.992 | locus YHR094C, strain hxt1, active compounds read low 1 | locus YHR129C, strain ARP1, active compounds read low 1.01 | locus YHR142W, strain chs7, active compounds read low 1.02 | locus YHR200W, strain rpn10, active compounds read low 1.01 | locus YIL066C, strain RNR3, active compounds read low 1.02 | locus YIL073C, strain SPO22, active compounds read low 1.08 | locus YIL125W, strain kgd1, active compounds read low 1.01 | locus YIR030C, strain dcg1, active compounds read low 1.01 | locus YJL092W, strain hpr5, active compounds read low 1.02 | locus YJL095W, strain BCK1 (second series), active compounds read low 1.01 | locus YJL095W, strain BCK1, active compounds read low 1.01 and 0.975 | locus YJL115W, strain asf1, active compounds read low 1.02 | locus YJL129C, strain trk1, active compounds read low 1.03 | locus YJL134W, strain LCB3, active compounds read low 1.01 | locus YJL154C, strain vps35, active compounds read low 1.02 | locus YJL164C, strain tpk1, active compounds read low 1.02 | locus YJL166W, strain qcr8, active compounds read low 1.02 | locus YJL168C, strain set2, active compounds read low 1.01 | locus YJL187C, strain SWE1 (second series), active compounds read low 1.01 | locus YJL187C, strain SWE1, active compounds read low 1.01 | locus YJR043C, strain POL32, active compounds read low 1.01 | locus YJR066W, strain TOR1, active compounds read low 0.926
